Screening results as filed in PubChem.
M1 PAM: human M1 muscarinic receptor positive allosteric modulators, primary screen, CHO-K1 cells, Fluo-8 calcium fluorescence, 1536-well | activation, % at 3 µM | hit rate 0.088% among 360,000 | CHO-K1 hM1, ACh EC20; 0% = ACh EC20, 100% = maximal ACh; in the data active = activation above about 19%, passing the limit was not always enough
Target sequence (P11229 whole entry, looked up): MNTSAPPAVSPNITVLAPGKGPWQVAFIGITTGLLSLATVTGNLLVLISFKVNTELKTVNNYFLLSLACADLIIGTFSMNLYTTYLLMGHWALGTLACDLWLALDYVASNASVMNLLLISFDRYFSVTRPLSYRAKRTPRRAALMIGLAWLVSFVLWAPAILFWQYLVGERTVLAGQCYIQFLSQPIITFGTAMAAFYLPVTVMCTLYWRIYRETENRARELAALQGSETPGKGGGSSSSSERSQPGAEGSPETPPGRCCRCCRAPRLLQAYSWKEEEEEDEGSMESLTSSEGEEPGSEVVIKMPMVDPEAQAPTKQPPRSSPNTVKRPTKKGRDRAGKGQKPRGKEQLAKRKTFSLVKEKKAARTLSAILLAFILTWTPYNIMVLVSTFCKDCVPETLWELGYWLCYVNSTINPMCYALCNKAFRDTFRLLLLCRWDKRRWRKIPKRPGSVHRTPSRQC
CHO-K1 Ca PAM: nonselective calcium activators in parental CHO-K1 cells, primary screen, counter-screen for M1 PAM project, cell-based, Fluo-8 calcium fluorescence, full deck, 1536-well. hit rate 0.02% among 360,000. activation, % at 3 µM. ATP EC20; 0% at ATP EC20, 100% at ATP max. AID 602247, 2012;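 active = activation above the run cutoff, the mean activation of all test compounds plus 3 SD, cut at about 40% in these data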;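 note: peak over basal fluorescence ratio in a 140 s read after ATP addition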
CHO-K1 Ca antag: nonselective inhibitor or artifact in parental CHO-K1 cells; ATP-induced calcium, Fluo-8 fluorescence; inhibition, % at 3 µM; hit rate 0.6% among 360,000; AID 602250;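 active = inhibition above a per-plate cutoff, the plate's mean sample inhibition plus 3 SD, cut at about 24% in these data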
CHO-K1 Ca ag: counter-screen for M1 agonists: effect in parental CHO-K1 cells; activation, % at 3 µM; hit rate 0.48% among 360,000; Fluo-8 calcium fluorescence; scaled to maximal ATP response, vehicle zero; in the data active = activation above about 15%;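 note: untransfected CHO-K1 host cells lacking M1 receptor as counterscreen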
CHRM1 antagonist: human M1 muscarinic receptor antagonists, primary screen, CHO-K1 cells, Fluo-8 calcium fluorescence, 1536-well; inhibition, % at 3 µM; hit rate 1.3% among 360,000; CHO-K1 hM1, ACh EC80 antagonist; Muscarinic acetylcholine receptor M1 (Homo sapiens), P11229; AID 588852, 2011;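 active = percent inhibition above its own plate's cutoff, namely the mean of that plate's compound wells plus 3 SD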;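 note: peak over basal fluorescence ratio during 140 s after agonist addition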
CHRM1 agonist: human M1 muscarinic receptor agonists, primary screen, Fluo-8 calcium fluorescence, CHO-K1 cells, HTS; activation, % at 3 µM; hit rate 0.33% among 360,000; Muscarinic acetylcholine receptor M1 (Homo sapiens), P11229; CHO-K1 hM1, agonist mode; 0% DMSO, 100% acetylcholine EC100;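 active = activation above the run's mean compound activation plus 3 SD, cut at about 16% in these data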;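 note: peak over basal fluorescence ratio within a 140 s kinetic read after compound addition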
Large screens that a line does not name were inactive. An excerpt weighted towards active compounds, which were near 2.4% of everything screened.

COc1ccc(-n2cc(CN(C)C(C)c3ccncn3)c(-c3cccc(F)c3)n2)cc1 (stereo unspecified)	none
CC(C)C[C@H](NC(=O)c1[nH]cnc1C(=O)Nc1ccc(CNC(=O)OC(C)(C)C)cc1)C(=O)OC(C)(C)C	CHO-K1 Ca PAM 48
O=c1cc(O)c(-c2ccc(Cl)cc2)c(Cl)[nH]1	none
O=C(CCc1ccccn1)N1CCCC(Nc2cccc(F)c2)C1 (stereo unspecified)	CHRM1 agonist 27
COc1ccc(Nc2nc(Cl)nc(Nc3ccc(OC)cc3OC)n2)c(OC)c1	none
CC(=O)c1sc(N/N=C\c2ccc(Br)cc2)nc1C	none
CN(C)CCNC(=O)/C=N/O	CHRM1 agonist 26
Cc1cc(NC2CCCCC2)nc(NCc2ccccc2)n1	CHO-K1 Ca ag 15, CHRM1 antagonist 35
CS(=O)(=O)Nc1ccc(C2=NN(C(=O)c3ccco3)C(c3cccc(F)c3)C2)cc1 (stereo unspecified)	CHO-K1 Ca ag 15.8
COC(=O)c1cc(NC(=O)Nc2ccccc2)ccc1Cl	CHO-K1 Ca ag 16
Cc1ccc2c(c1)nnn2C1CCN(S(=O)(=O)c2cccc(S(=O)(=O)N(C)C)c2)CC1	CHRM1 antagonist 36.7
CCN(CC)c1ccc(/C=N/N2CCOCC2)cc1	none
CC(C)(C)OC(=O)CNC(=O)c1nc[nH]c1C(=O)NCc1ccccc1	none
CCCn1c(Cc2ccccc2)n[nH]c1=S	none
COc1cc2c(cc1OC)C(C)N(CC(=O)Nc1ccc(C)c(S(=O)(=O)N3CCOCC3)c1)CC2 (stereo unspecified)	none
CC(C)CCC(C)NC(=O)CN1C(=O)NC(C)(c2ccc3ccccc3c2)C1=O (stereo unspecified)	CHRM1 agonist 25
COc1ccc(NC(=O)c2cc3c(s2)CCC(C)C3)cc1S(=O)(=O)N1CCOCC1 (stereo unspecified)	CHO-K1 Ca antag 25
Clc1ccc(C[n+]2cc(-c3ccccc3)n3c2CCCCC3)c(Cl)c1	none
Cc1ccc(C(NC(=O)C2CCN(CCOc3ccccc3)CC2)c2ccccn2)cc1 (stereo unspecified)	CHRM1 antagonist 33.3
CC(C)Cc1nc2oc3c(Cl)ncnc3c2c2c1CCCC2	none
O=C1CN(S(=O)(=O)c2ccc(F)cc2)c2ccccc2N1	CHO-K1 Ca antag 27.6
COC(=O)c1sccc1NC(=S)N1CCN(c2cccc(C)c2C)CC1	CHO-K1 Ca antag 24
CCc1nnc(N/N=C/c2cc(Br)c(O)cc2O)n1N	none
COc1ccccc1-n1cnc2c(c1=O)c1nc3ccccc3nc1n2-c1ccc(C)cc1	none
CN=c1scc(C)n1/N=C/c1cc(Br)c(O)c(OC)c1	none
O=c1[nH]c2ccccc2nc1/C=C(\O)c1cccs1	CHO-K1 Ca ag 15.2, CHRM1 agonist 18.0
C=C1C(C(=O)Nc2ccc(OCC)cc2)C1C(=O)Nc1ccc(OCC)cc1 (stereo unspecified)	none
COc1ccccc1C(CNC(=O)COc1ccccc1C)N1CCCC1 (stereo unspecified)	CHRM1 antagonist 59
CC1(C)Cc2c(C#N)c(OCC(=O)c3ccc(Cl)cc3)nc(-c3ccoc3)c2CO1	none
CN1CCN(c2ccc(S(=O)(=O)N3CCCCC3)cc2NC(=O)COc2ccc([N+](=O)[O-])cc2)CC1	CHRM1 antagonist 32
Cc1cccc(C)c1NC(=O)C(=O)NCCc1c[nH]c2ccccc12	CHRM1 agonist 17.3
CCC(=O)c1ccc(OCC(=O)Nc2cccc(S(=O)(=O)N3CCCCCC3)c2)cc1	CHO-K1 Ca antag 36, CHO-K1 Ca ag 18, CHRM1 antagonist 47
N#C/C(=C/c1ccc(-c2ccc(S(N)(=O)=O)cc2)o1)C(=O)Nc1ccccc1	CHO-K1 Ca antag 28.1
CCCCN(C)CCCNC(=O)c1cn(CC)c2ccc(S(=O)(=O)N3CCc4ccccc4C3)cc2c1=O	CHRM1 antagonist 42.6
Cc1ccc(/C=N/NC(=O)c2nnn(-c3nonc3N)c2C(C)C)o1	CHO-K1 Ca antag 28
COc1ccc2sc(N(CCCN(C)C)C(=O)c3nc4ccccc4s3)nc2c1	none
COc1ccc(C)cc1NC(=O)c1sc2nc(C)nc(N3CCOCC3)c2c1C	none
C[C@H](CO)N1C[C@H](C)[C@@H](CN(C)S(=O)(=O)c2cn(C)cn2)OCc2cn(nn2)CCCC1=O	none
COc1cc2c(cc1OC)C(C1C(=O)CCCC1=O)N(C(=O)CCl)CC2 (stereo unspecified)	none
COC(=O)c1ccc(CSc2nc3ccccc3o2)cc1	CHO-K1 Ca antag 29
COc1ccc(NC(=O)CN2CCN(c3ccc(Cl)cc3)CC2)c(OC)c1	CHO-K1 Ca PAM 42
CCOC(=O)N1CCC(NC(=O)c2cc(C(=O)Nc3ccc(OCC)cc3)ccc2CO)CC1	none
CN(C)/C=N/NC(=O)C1Cc2c(ccc3ccccc23)O1 (stereo unspecified)	CHO-K1 Ca ag 16
CCOc1ccc(NS(=O)(=O)c2ccc(C(=O)N3CCCCC3)cc2)cc1	CHO-K1 Ca ag 19, CHRM1 agonist 23
COc1cccc(CN(C)C(=O)c2cc(COc3ccc(-n4cncn4)cc3)on2)c1	CHO-K1 Ca ag 15.8
COC(=O)c1ccc(CN2CCC(n3nccc3NC(=O)C3CC3)CC2)cc1	CHRM1 agonist 18.7
O=C(CSc1nnc(-c2cccs2)n1-c1ccccc1)N1CCCC1	none
COCCn1nnnc1C(c1cccc(OC)c1OC)N1CCN(C(=O)c2ccco2)CC1 (stereo unspecified)	none
Cc1ccc(NC(=O)C2CCN(C(=O)[C@@H]3Cc4ccccc4CN3)CC2)c(C)c1	none
CCN1CCN(c2ccc(S(=O)(=O)N3CCCCC3)cc2NC(=O)Cc2ccc(Cl)c(Cl)c2)CC1	CHO-K1 Ca antag 29, CHO-K1 Ca ag 18
Cc1cc(N2CCCCCC2)nc2ccccc12	CHRM1 antagonist 35
Cc1ccccc1Cc1c(C)nc2nc(SCC(=O)NCCCN3CCCC3)nn2c1C	CHRM1 antagonist 50
COc1cc(/C=C/C(=O)CC(=O)/C=C/c2ccc(O)c(OC)c2)ccc1O	CHO-K1 Ca antag 29, CHO-K1 Ca ag 19, CHRM1 agonist 19
CCN1CCCC1CNC(=O)c1ccc(Sc2ccc(F)cc2)c([N+](=O)[O-])c1 (stereo unspecified)	CHRM1 antagonist 99.9
COc1ccc2c(c1)OC[C@H]1[C@H]2N2C(=O)c3cc(Cl)ccc3NC(=O)[C@@]2(C)[C@H]1c1ccccc1	none
FC(F)Sc1ccc(-n2cc(-c3ccccc3)[n+]3c2CCC3)cc1	CHRM1 antagonist 69.7
